Experimental data published in PubChem BioAssay (EPA / NIEHS).
Several values for one entry are separate records, joined by “and”; a condition that tells them apart may be missing. Equal values may be shown once. More than one record can exist for a structure, and the calls need not agree. Activity calls are given as the source filed them. The calls were made as follows: active = hit-call score of the fitted dose curve at least 0.9, where 1 is the maximum; inactive = score below 0.9.

Columns and labels:
Conditions in all cases: mRNA level, 48 h; actives raise or lower the signal
[1] = read-out: matrix metalloproteinase-3 (MMP3), MMP3 (gene 4314); experiment: LTEA_HepaRG_MMP3: Life Technologies and Expression Analysis (LTEA) Assay for matrix metalloproteinase-3 (MMP3) using HepaRG (AID 2283519)
Outline: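 Fluidigm-based TaqMan qRT-PCR, normalized to ACTB, GAPDH and POLR2A and fitted bidirectionally versus 0.5% DMSO, measured transcript levels. Treatment: duplicate 48 h exposures of HepaRG cells, ~100,000/well, to eight half-log concentrations topping at 100 uM.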

[2] = read-out: Paternally Expressed 10 (PEG10), PEG10 (gene 23089); experiment: LTEA_HepaRG_PEG10: Life Technologies and Expression Analysis (LTEA) Assay for Paternally Expressed 10 (PEG10) using HepaRG (AID 2283520);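 as to AC50: PEG10 transcript by qRT-PCR normalised to ACTB GAPDH and POLR2A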
Outline: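 After 48 h exposure of differentiated HepaRG cells (0.5% DMSO vehicle, eight concentrations up to 100 uM, duplicates), PEG10 mRNA was measured by TaqMan qRT-PCR. Values were normalised to endogenous control genes and analysed bidirectionally against vehicle.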

[3] = read-out: Nuclear factor NF-kappa-B p105 subunit (Homo sapiens) (UniProt P19838); experiment: LTEA_HepaRG_NFKB1: Life Technologies and Expression Analysis (LTEA) Assay for Nuclear Factor Kappa B Subunit 1 (NFKB1) using HepaRG (AID 2283521)
Outline: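 Differentiated human HepaRG cells were exposed for 48 h in serum-free induction medium to eight concentrations (top 100 uM, half-log steps, 0.5% DMSO), in duplicate. NFKB1 mRNA was measured by TaqMan qRT-PCR, normalized to ACTB/GAPDH/POLR2A, and fitted bidirectionally against DMSO.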

[4] = read-out: Protein phosphatase 2A (PPP2R4), PTPA (gene 5524); experiment: LTEA_HepaRG_PPP2R4: Life Technologies and Expression Analysis (LTEA) Assay for Protein phosphatase 2A (PPP2R4) using HepaRG (AID 2283522)
Outline: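 Using HepaRG cultures maintained in 0.5% DMSO, chemicals are tested 48 h at up to 100 uM in duplicate. Induction or suppression of PPP2R4 mRNA, measured by qRT-PCR, is fitted bidirectionally against the vehicle baseline.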

[5] = read-out: Phosphatase and tensin (PTEN), PTEN (gene 5728); experiment: LTEA_HepaRG_PTEN: Life Technologies and Expression Analysis (LTEA) Assay for Phosphatase and tensin (PTEN) using HepaRG (AID 2283523)
Outline: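 Read-out: TaqMan qRT-PCR of PTEN transcript, normalized to three housekeeping genes, fitted in both directions against 0.5% DMSO. Differentiated human HepaRG cultures received chemicals for 48 h, eight-point half-log series topping at 100 uM.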

[6] = read-out: Pyruvate Dehydrogenase Kinase 4 (PDK4), PDK4 (gene 5166); experiment: LTEA_HepaRG_PDK4: Life Technologies and Expression Analysis (LTEA) Assay for Pyruvate Dehydrogenase Kinase 4 (PDK4) using HepaRG (AID 2283525)
Outline: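 Readout is qRT-PCR of PDK4 transcript, normalized to three housekeeping genes, with bidirectional fitting against 0.5% DMSO vehicle. Differentiated HepaRG cells were treated 48 h in serum-free induction medium, duplicate wells, eight-point half-log series topping at 100 uM.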

[7] = read-out: NAD(P)H dehydrogenase [quinone] 1 (NQO1), NQO1 (gene 1728); experiment: LTEA_HepaRG_NQO1: Life Technologies and Expression Analysis (LTEA) Assay for NAD(P)H dehydrogenase [quinone] 1 (NQO1) using HepaRG (AID 2283526)
Outline: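 In this assay, gene expression is read by qRT-PCR after 48 h exposure of HepaRG cells to eight concentrations (max 100 uM, half-log) in 0.5% DMSO. Each chemical runs in duplicate, and activity is scored relative to vehicle.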

[8] = read-out: Nuclear factor erythroid 2-related factor 2 (Homo sapiens) (UniProt Q16236); experiment: LTEA_HepaRG_NFE2L2: Life Technologies and Expression Analysis (LTEA) Assay for Nuclear factor erythroid 2-related factor 2 (NFE2L2) Transcription Factor using HepaRG (AID 2283527);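 as to outcome: TaqMan qRT-PCR transcript level normalised to ACTB GAPDH and POLR2A housekeeping genes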
Outline: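 NFE2L2 transcript level was read by qRT-PCR (housekeeping ACTB/GAPDH/POLR2A normalisation) after 48 h chemical treatment of HepaRG in serum-free induction medium. Duplicate 8-point half-log curves, top 100 uM, 0.5% DMSO vehicle; up- or down-regulation fitted against vehicle.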

[9] = read-out: succinate dehydrogenase complex iron sulfur subunit B (SDHB), SDHB (gene 6390); experiment: LTEA_HepaRG_SDHB: Life Technologies and Expression Analysis (LTEA) Assay for succinate dehydrogenase complex iron sulfur subunit B (SDHB) using HepaRG (AID 2283528)
Outline: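 HepaRG, 48 h exposure, 8-pt half-log series from 100 uM in 0.5% DMSO, duplicates. Readout: SDHB mRNA by Fluidigm qRT-PCR vs housekeeping genes; bidirectional fit relative to DMSO.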

[10] = read-out: Signal transducer and activator of transcription 3 (Homo sapiens) (UniProt P40763); experiment: LTEA_HepaRG_STAT3: Life Technologies and Expression Analysis (LTEA) Assay for Signal transducer and activator of transcription (STAT3) using HepaRG (AID 2283529)
Outline: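 STAT3 transcript quantified by qRT-PCR against three housekeeping genes (ACTB, GAPDH, POLR2A), fitted both directions relative to DMSO. HepaRG cultures exposed 48 h to eight half-log concentrations, top 100 uM, 0.5% DMSO, serum-free induction medium.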

[11] = read-out: solute carrier (SLCO1B1), SLCO1B1 (gene 10599); experiment: LTEA_HepaRG_SLCO1B1: Life Technologies and Expression Analysis (LTEA) Assay for solute carrier (SLCO1B1) using HepaRG (AID 2283530)
Outline: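 SLCO1B1 transcript levels were quantified by TaqMan qRT-PCR using three housekeeping genes for normalization. This followed 48 h chemical exposure (100 uM top, half-log, 8 points, 0.5% DMSO) of HepaRG liver cells, with gain or loss fitted relative to DMSO.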

[12] = read-out: sulfotransferase 2A1 (SULT2A1), SULT2A1 (gene 6822); experiment: LTEA_HepaRG_SULT2A1: Life Technologies and Expression Analysis (LTEA) Assay for sulfotransferase 2A1 (SULT2A1) using HepaRG (AID 2283531)
Outline: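 Expression change of SULT2A1, by qRT-PCR with three housekeeping-gene normalization, was scored bidirectionally versus DMSO. Cells: differentiated HepaRG, dosed in duplicate for 48 h across 8 points, highest 100 µM, half-log dilution, 0.5% DMSO.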

[13] = read-out: Transforming Growth Factor (TGFA), TGFA (gene 7039); experiment: LTEA_HepaRG_TGFA: Life Technologies and Expression Analysis (LTEA) Assay for Transforming Growth Factor (TGFA) using HepaRG (AID 2283532)
Outline: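 TGFA transcript quantified by qRT-PCR (Fluidigm arrays) against three housekeeping genes, after 48 hours chemical treatment of HepaRG cells. Top concentration 100 uM with half-log dilutions, 8 points, duplicates, 0.5% DMSO.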

[14] = read-out: Transforming Growth Factor (TGFB1), TGFB1 (gene 7040); experiment: LTEA_HepaRG_TGFB1: Life Technologies and Expression Analysis (LTEA) Assay for Transforming Growth Factor (TGFB1) Transporter using HepaRG (AID 2283533)
Outline: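 TGFB1 transcript measured by qRT-PCR with normalisation to three housekeeping genes (ACTB, GAPDH, POLR2A); human HepaRG line treated in duplicate for 48 hr with an 8-point series topping at 100 uM, 0.5% DMSO vehicle, bidirectionally fitted.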

TIMP1, TIMP1 (gene 7076) = experiment: LTEA_HepaRG_TIMP1: Life Technologies and Expression Analysis (LTEA) Assay for TIMP1 using HepaRG (AID 2283534);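 as to outcome: TaqMan qRT-PCR signal normalized to ACTB GAPDH and POLR2A housekeeping genes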
Outline: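 Bidirectional change in TIMP1 transcript versus 0.5% DMSO, measured by TaqMan qRT-PCR with three housekeeping genes for normalization. HepaRG human liver cells dosed 48 h in duplicate, top concentration 100 uM with half-log dilutions.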

[15] = read-out: Tumor necrosis factor receptor 1 (TNFRSF1A), TNFRSF1A (gene 7132); experiment: LTEA_HepaRG_TNFRSF1A: Life Technologies and Expression Analysis (LTEA) Assay for Tumor necrosis factor receptor 1 (TNFRSF1A) using HepaRG (AID 2283535)
Outline: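 mRNA measured by qRT-PCR (TaqMan, Fluidigm arrays) against ACTB/GAPDH/POLR2A housekeepers after 48 h chemical exposure of HepaRG cells. Top concentration 100 uM, half-log 8-point series, duplicates; vehicle 0.5% DMSO, both fit directions.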

[16] = read-out: Thyroid Hormone Responsive (THRSP), THRSP (gene 7069); experiment: LTEA_HepaRG_THRSP: Life Technologies and Expression Analysis (LTEA) Assay for Thyroid Hormone Responsive (THRSP) using HepaRG (AID 2283536)
Outline: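 THRSP transcript quantified by Fluidigm qRT-PCR against three housekeeping genes after 48 h chemical exposure of HepaRG cells in serum-free induction medium; eight-point half-log series, top 100 uM, 0.5% DMSO vehicle, duplicate wells.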

[17] = read-out: Cellular tumor antigen p53 (Homo sapiens) (UniProt P04637); experiment: LTEA_HepaRG_TP53: Life Technologies and Expression Analysis (LTEA) Assay for Tumor Protein P53 (TP53) using HepaRG (AID 2283537)
Outline: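 HepaRG, 48 h exposure, top 100 uM, half-log 8-point, 0.5% DMSO vehicle, duplicates. Read: TP53 mRNA by TaqMan qRT-PCR, normalised to ACTB/GAPDH/POLR2A; bidirectional fit vs DMSO.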

[18] = read-out: UDP glucuronosyltransferase (UGT1A1), UGT1A1 (gene 54658); experiment: LTEA_HepaRG_UGT1A1: Life Technologies and Expression Analysis (LTEA) Assay for UDP glucuronosyltransferase (UGT1A1) using HepaRG (AID 2283538)
Outline: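 mRNA induction or loss of UGT1A1, by TaqMan qRT-PCR, in duplicate HepaRG wells after 48 h exposure to half-log dilutions topping at 100 uM; DMSO (0.5%) served as baseline.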

[19] = read-out: solute carrier (SLC22A1), SLC22A1 (gene 6580); experiment: LTEA_HepaRG_SLC22A1: Life Technologies and Expression Analysis (LTEA) Assay for solute carrier (SLC22A1) using HepaRG (AID 2283524)
Outline: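 Transcript level of SLC22A1 quantified by qRT-PCR (normalized to three housekeeping genes) after 48 h chemical exposure of HepaRG cells, eight concentrations up to 100 µM, half-log steps, 0.5% DMSO vehicle. Gain or loss relative to DMSO fitted bidirectionally.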

Chain of Nuclear factor erythroid 2-related factor 2 (Homo sapiens) (Q16236 whole entry, looked up): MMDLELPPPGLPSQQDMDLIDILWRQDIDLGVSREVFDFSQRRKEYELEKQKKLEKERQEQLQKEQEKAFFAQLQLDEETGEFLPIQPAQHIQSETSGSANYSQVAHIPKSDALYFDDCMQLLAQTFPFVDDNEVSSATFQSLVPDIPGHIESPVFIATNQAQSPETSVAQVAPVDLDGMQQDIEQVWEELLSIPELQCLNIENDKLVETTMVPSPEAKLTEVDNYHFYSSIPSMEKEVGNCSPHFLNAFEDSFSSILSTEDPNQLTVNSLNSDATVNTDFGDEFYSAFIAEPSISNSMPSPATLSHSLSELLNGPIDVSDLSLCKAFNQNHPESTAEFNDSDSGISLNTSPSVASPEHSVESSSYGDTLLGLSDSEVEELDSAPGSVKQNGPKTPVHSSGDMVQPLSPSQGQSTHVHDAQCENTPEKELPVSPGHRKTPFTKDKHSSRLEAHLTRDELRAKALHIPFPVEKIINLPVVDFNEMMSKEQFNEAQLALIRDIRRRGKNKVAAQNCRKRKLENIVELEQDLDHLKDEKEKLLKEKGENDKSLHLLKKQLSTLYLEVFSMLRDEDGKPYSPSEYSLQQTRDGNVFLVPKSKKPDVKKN
Chain of Nuclear factor NF-kappa-B p105 subunit (Homo sapiens) (P19838 whole entry, looked up): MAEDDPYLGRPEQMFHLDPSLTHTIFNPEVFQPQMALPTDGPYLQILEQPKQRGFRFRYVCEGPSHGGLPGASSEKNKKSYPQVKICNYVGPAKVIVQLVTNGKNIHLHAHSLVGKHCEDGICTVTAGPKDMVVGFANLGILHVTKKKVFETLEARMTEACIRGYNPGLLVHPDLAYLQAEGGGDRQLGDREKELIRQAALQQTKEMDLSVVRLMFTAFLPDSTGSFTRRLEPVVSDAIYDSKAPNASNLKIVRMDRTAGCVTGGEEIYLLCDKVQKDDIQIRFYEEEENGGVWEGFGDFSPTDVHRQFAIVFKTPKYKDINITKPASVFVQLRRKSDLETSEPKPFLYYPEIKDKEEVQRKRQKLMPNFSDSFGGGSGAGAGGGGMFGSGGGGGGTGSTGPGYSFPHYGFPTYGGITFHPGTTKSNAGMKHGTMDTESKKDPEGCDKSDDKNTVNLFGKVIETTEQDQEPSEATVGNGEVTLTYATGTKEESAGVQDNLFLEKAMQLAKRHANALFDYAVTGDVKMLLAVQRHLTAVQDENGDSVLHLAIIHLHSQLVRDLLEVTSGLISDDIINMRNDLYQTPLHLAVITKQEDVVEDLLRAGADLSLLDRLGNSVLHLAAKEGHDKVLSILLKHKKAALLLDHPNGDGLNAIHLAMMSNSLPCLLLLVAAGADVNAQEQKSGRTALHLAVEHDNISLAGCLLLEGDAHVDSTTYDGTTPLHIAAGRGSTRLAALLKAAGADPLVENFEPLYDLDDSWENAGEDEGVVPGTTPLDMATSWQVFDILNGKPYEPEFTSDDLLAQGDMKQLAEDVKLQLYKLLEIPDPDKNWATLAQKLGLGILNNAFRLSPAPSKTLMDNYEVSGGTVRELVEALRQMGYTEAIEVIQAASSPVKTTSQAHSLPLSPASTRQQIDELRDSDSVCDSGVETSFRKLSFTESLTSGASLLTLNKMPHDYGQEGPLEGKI
Chain of Signal transducer and activator of transcription 3 (Homo sapiens) (P40763 whole entry, looked up): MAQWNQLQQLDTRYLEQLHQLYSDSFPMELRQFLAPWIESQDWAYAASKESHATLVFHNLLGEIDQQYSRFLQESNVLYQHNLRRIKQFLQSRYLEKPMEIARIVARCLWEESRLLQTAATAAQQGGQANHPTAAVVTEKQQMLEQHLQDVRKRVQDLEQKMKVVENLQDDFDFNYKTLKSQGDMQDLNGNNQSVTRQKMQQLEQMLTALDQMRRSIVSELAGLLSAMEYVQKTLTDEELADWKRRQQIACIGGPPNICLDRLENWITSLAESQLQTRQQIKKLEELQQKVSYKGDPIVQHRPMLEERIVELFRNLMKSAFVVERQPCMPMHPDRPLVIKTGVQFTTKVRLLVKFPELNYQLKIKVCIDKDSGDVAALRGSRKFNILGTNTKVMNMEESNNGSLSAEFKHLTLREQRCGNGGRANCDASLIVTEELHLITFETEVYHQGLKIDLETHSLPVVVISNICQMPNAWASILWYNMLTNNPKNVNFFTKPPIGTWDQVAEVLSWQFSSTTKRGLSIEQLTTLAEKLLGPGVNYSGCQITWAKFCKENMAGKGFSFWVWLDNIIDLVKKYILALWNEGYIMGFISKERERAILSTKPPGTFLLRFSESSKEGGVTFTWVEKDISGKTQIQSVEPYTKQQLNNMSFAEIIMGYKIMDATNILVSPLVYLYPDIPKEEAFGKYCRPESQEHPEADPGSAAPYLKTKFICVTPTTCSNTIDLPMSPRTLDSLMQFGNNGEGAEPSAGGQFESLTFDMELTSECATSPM
Chain of Cellular tumor antigen p53 (Homo sapiens) (P04637 whole entry, looked up): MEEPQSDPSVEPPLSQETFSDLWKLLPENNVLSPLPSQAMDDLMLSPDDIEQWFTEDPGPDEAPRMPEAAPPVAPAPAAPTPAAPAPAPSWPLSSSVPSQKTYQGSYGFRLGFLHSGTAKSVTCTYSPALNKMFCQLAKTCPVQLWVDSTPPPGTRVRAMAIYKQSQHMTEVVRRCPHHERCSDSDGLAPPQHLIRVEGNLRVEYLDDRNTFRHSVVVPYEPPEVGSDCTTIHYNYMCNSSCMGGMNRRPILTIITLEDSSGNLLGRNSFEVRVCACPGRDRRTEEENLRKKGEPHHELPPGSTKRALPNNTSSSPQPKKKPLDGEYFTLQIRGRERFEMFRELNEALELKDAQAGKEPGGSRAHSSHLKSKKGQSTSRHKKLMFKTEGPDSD

C#C[C@]1(O)CC[C@H]2[C@@H]3CCc4cc(O)ccc4[C@H]3CC[C@@]21C
outcome [1]: inactive | outcome [2]: inactive | outcome [3]: inactive | outcome [4]: inactive | outcome [5]: inactive | outcome [6]: inactive | outcome [7]: inactive | outcome [8]: inactive | outcome [9]: inactive | outcome [10]: inactive | outcome [11]: inactive | outcome [12]: inactive | outcome [13]: inactive | outcome [14]: inactive | outcome (TIMP1, TIMP1 (gene 7076)): inactive | outcome [15]: inactive | outcome [16]: inactive | outcome [17]: inactive | outcome [18]: inactive

CC/C(=C(\c1ccccc1)c1ccc(OCCN(C)C)cc1)c1ccccc1
AC50 [1]: 86.1 µM (active) and 92.9 µM (active) | AC50 [2]: 53.8 µM (active) and 94 µM (active) | AC50 [3]: 81.9 µM (active) | outcome [3]: inactive | outcome [4]: inactive | AC50 [5]: 93.3 µM (active) | outcome [5]: inactive | AC50 [19]: 42.3 µM (active) and 15.8 µM (active) | AC50 [6]: 69.2 µM (active) | outcome [6]: inactive | AC50 [7]: 79.9 µM (active) | outcome [7]: inactive | AC50 [8]: 77.1 µM (active) | outcome [8]: inactive | AC50 [9]: 81.1 µM (active) | outcome [9]: inactive | AC50 [10]: 60.3 µM (active) and 95.8 µM (active) | AC50 [11]: 45.8 µM (active) | outcome [11]: inactive | AC50 [12]: 74.6 µM (active) | outcome [12]: inactive | AC50 [13]: 94.2 µM (active) | outcome [13]: inactive | AC50 [14]: 73.5 µM (active) | outcome [14]: inactive | AC50 (TIMP1, TIMP1 (gene 7076)): 83.7 µM (active) | outcome (TIMP1, TIMP1 (gene 7076)): inactive | AC50 [15]: 66.3 µM (active) | outcome [15]: inactive | outcome [16]: inactive | AC50 [17]: 45.8 µM (active) and 40 µM (active) | AC50 [18]: 32.1 µM (active) | outcome [18]: inactive

C[C@]12CC[C@@H]3c4ccc(O)cc4CC[C@H]3[C@@H]1CC[C@@H]2O
outcome [1]: inactive | AC50 [2]: 10.6 µM (active) | outcome [4]: inactive | outcome [5]: inactive | AC50 [19]: 50 µM (active) | outcome [6]: inactive | outcome [7]: inactive | outcome [8]: inactive | outcome [9]: inactive | outcome [10]: inactive | outcome [11]: inactive | AC50 [12]: 50 µM (active) | outcome [13]: inactive | outcome [14]: inactive | outcome (TIMP1, TIMP1 (gene 7076)): inactive | outcome [15]: inactive | outcome [16]: inactive | outcome [17]: inactive | AC50 [18]: 10.3 µM (active)
